These results are taken from PubChem BioAssay (NCI).

The structures appear in SMILES notation. Values joined by “and” are separate entries in the source; they are usually repeats but may differ in a detail not shown here. Equal values may be shown once. This is part of a sample that, as a whole, favours compounds with a hit. Of some 83,000 tested, about 20% had one in any assay.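 Note: values are percent growth. 100 is the growth of untreated cells, values between 100 and 0 indicate rising inhibition; between -100 and 0 indicates cell death.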 A number with no mark means an inactive call. Active and inactive are the calls of the source.

In this experiment the test system is CAKI-1 renal. Nature of the experiment: NCI-60 one-dose screen, 48 h (100 = growth as untreated, 0 = no growth, -100 = all killed). The conditions noted are these: 10 µM. As to the method:
Growth inhibition of the CAKI-1 human tumor cell line is measured as a screen for anti-cancer activity. Cells are grown in 96 well plates and exposed to the test compound for 48 hours. Compounds are tested at a single concentration, which is 10^-5 M for most compounds. The reported endpoint is percent growth (GI% or GIPRCNT), where numbers from 0 - 100% represent growth inhibition, and numbers from -100% - 0 represent cell death. For example, a value of 40 represents 60% growth inhibition. A value of 0 means no net growth occurred over the course of the experiment. A value of -40 indicates 40% of cells at the beginning of the experiment died by the end of the experiment. A value of -100 means all cells are dead at the end of the experiment.
NCI-60 Human Tumor Cell Lines Screen was performed using the standard one-dose NCI protocol, which is described in more detail at https://dtp.cancer.gov/discovery_development/nci-60/default.htm.
Compounds with GIPRCNT values below 10 were considered active. Activity score was based on GIPRCNT using the following formula: […]
Score is 0 for GIPRCNT values of 100 or above, 50 for GIPRCNT values of 0, and 100 for GIPRCNT values of -100.
On to `N#CCc1ccccc1`, for which the growth is 104%. As to `CCOP(=O)(OCC)/C(C#N)=C/c1ccc(Br)cc1`, the growth was 76.2%. As for `COc1cc(/C=C/[N+](=O)[O-])cc(Br)c1OC`, the growth was 61.3%. The figure for `COc1cc2c(cc1OC)C13CCN4CC5=CCOC6CC(=O)N2C1C6C5CC43` (stereo not given) is 103% and 104%. With `O=[N+]([O-])/C=C\c1ccc2c(c1)OCO2` the figure was 86.6%. With `COc1cc(/C=C/[N+](=O)[O-])cc(OC)c1OC`, the growth is -78.2% (active). With `CC(C)(C)OOC(=O)/C=C\C(=O)OOC(C)(C)C`, the growth is 127%. Turning to `[Cl][Hg][c]1ccc(Cl)s1`, the growth is -53% (active). For the compound `COS(=O)(=O)c1ccccc1`, the growth was 104%.

For the compound `COc1cc([N+](=O)[O-])c2ncccc2c1[N+](=O)[O-]`, the growth was 24.8%. Take `O=c1[nH]c2ccccc2n1C1CCN(CCCC(c2ccc(F)cc2)c2ccc(F)cc2)CC1`: the growth is 35.5% and 54%.

On to `COc1ccc(/C=C(\C)[N+](=O)[O-])cc1OC`, for which the growth was -84.4% (active). With `COC(C(=O)C(O)C(C)O)C1Cc2cc3cc(OC4CC(OC(C)=O)C(OC5CC(O)C(OC)C(C)O5)C(C)O4)cc(O)c3c(O)c2C(=O)C1OC1CC(OC2CC(OC3CC(C)(O)C(OC(=O)C(C)C)C(C)O3)C(O)C(C)O2)C(O)C(C)O1` (stereo not given) the figure was 17.1%; with `O=C(CBr)Nc1ccc(Cl)cc1`, 22%.

Take `O=[N+]([O-])c1cc[n+]([O-])c2ccccc12`: the growth is -28% (active).

On to `O=[N+]([O-])c1ccc(N2CCOCC2)c2c1no[n+]2[O-]`, for which the growth is 26.1%. With `COC12C(COC(N)=O)C3=C(C(=O)C(C)=C(N)C3=O)N1CC1C2N1C` (stereo not given) the figure was 16.6%; with `C#CC1(O)CCC(C(C)(C)C)CC1` (stereo not given), 110%; with `C/C(=C\c1ccc(Cl)c(Cl)c1)[N+](=O)[O-]`, 121%. The figure for `CC/C(=C/c1ccc(OC)cc1)[N+](=O)[O-]` is 1.94% (active).

Turning to `CC(=O)[O][Hg][c]1c(C)c(C)cc(C)c1C`, the growth was -83.9% (active). The figure for `Cn1c(O)c(N=O)c(=O)n(C)c1=O` is 107% and 113%; for `Oc1ccccc1-c1ccccc1` it is 97.4% and 121%; for `C[CH2][Hg][S]c1ccccc1C(=O)O` it is -95.2% (active). With `CC1CCC2(OC1)OC1C(O)C3C4CCC5CC(OC6OC(CO)C(OC7OC(CO)C(O)C(OC8OCC(O)C(O)C8O)C7OC7OC(CO)C(O)C(OC8OC(CO)C(O)C(O)C8O)C7O)C(O)C6O)C(O)CC5(C)C4CCC3(C)C1C2C` (stereo not given) the figure was -63% (active). Take `C/C1=C\[C@H](C)C[C@H](C)OC(=O)C[C@H](c2ccc(O)cc2)NC(=O)[C@@H](Cc2c(Br)[nH]c3ccccc23)N(C)C(=O)[C@H](C)NC(=O)[C@@H](C)C1`: the growth was -43.2% (active). With `[Cl][Hg][c]1ccc2ccccc2c1` the figure was -94% (active); with `CC(C)C1(NC(=O)C2CC3c4cccc5[nH]cc(c45)CC3N(C)C2)OC2(O)C3CCCN3C(=O)C(Cc3ccccc3)N2C1=O` (stereo not given), 110%. With `CCOP(=O)(OCC)C(O)c1ccccc1Cl` (stereo not given) the figure was 101%; with `CS(=N)(=O)CCC(N)C(=O)O` (stereo not given), 83.2%; with `O=C1CCC(=O)N1SC(Cl)(Cl)Cl`, 109%. In the case of `S=C=NCCc1ccccc1`, the growth was 69.4%.

Regarding `[Cl][Sn]([c]1ccccc1)([c]1ccccc1)[c]1ccccc1`, the growth is -87.8% (active). The figure for `NNc1ccccc1` is 65.4%; for `O=C(CBr)Nc1ccccc1` it is 106%. The figure for `Cc1cc(C)c(C[N+](C)(C)C)c(C)c1C` is 5.45% (active); for `O=[P+](O)c1ccccc1` it is 103%.

For `COc1cc(/C=C\[N+](=O)[O-])ccc1O`, the growth was 74.4%. As to `COc1ccccc1/C=C/[N+](=O)[O-]`, the growth is 70.9%. `COc1cc(/C=C(/C)[N+](=O)[O-])ccc1O`: the growth is -0.672% (active).
